Measured values as given in PubChem BioAssay AID1259240 (Keith Lab, Institute of Cancer Science, University of …, 2017).
The source made the active and inactive calls. Rule as the data show it: active = fold change mostly below about -2 (no sharp cut-off); inactive = mostly above about -1.8.

experiment: modulation of TERT promoter-driven luciferase – cell-based, luciferase reporter, human, primary screen (AID 1259240); settings: A2780 TERT promoter luciferase reporter, 16 h; at 20 µM, fold versus average of vehicle-only wells

Row | SMILES | fold change | outcome
1 | CN(C)CCCN1C(=O)CSC1c1ccccc1 (stereo not given) | -1.42 (inactive) | 
2 | CCOc1ccc(N2CC(O)=C(c3nc4ccccc4c(=O)[nH]3)C2=N)cc1 |  | inactive
3 | CC1=C(C(=O)Nc2ccccc2)C(c2ccccn2)n2nc(CCCO)nc2N1 (stereo not given) |  | inactive
4 | CCOC(=O)Cn1c(=O)oc2cc(S(=O)(=O)NCCC(C)C)ccc21 | -1 (inactive) | 
5 | CC(C)(C)OC(=O)CN1C(=O)c2ccccc2S1(=O)=O | 1.98 (inactive) | 
6 | C=CCN(C(=O)C1CCC(CNS(=O)(=O)c2cccc3nsnc23)CC1)C1CCCCC1 (stereo not given) | -1.05 (inactive) | 
7 | CCC(CC)COC(=O)C1=C(C)NC(=O)CC1c1ccccc1C (stereo not given) | 1.08 (inactive) | 
8 | O=C1c2cccnc2C(=O)N1Cc1ccccc1 | 1.84 (inactive) | 
9 | COc1ccc(-c2cc(N3C(=O)Nc4ccccc4N3O)n[nH]2)cc1OC | 1.2 (inactive) | 
10 | CCn1c(SCC(=O)N2CCCc3ccccc32)nnc1-c1c[nH]c2ccccc12 |  | inactive
11 | Cc1ccc(-n2c(C)cc(/C=C3/SC(=S)N(CC(=O)O)C3=O)c2C)cc1 | -5.22 (active) | 
12 | Cc1ccccc1-n1cnc2c(sc3nc(N4CCOCC4)c4c(c32)CC(C)(C)OC4)c1=O | -1.84 (inactive) | 
13 | CC(C)n1cnc2cc(NCc3ccccc3Cl)ccc21 | -2.21 (active) | 
14 | COC(=O)c1ccc(C2Oc3c(OC)cccc3C3CC(c4cccs4)=NN32)cc1 (stereo not given) | -1.08 (inactive) | 
15 | CC(=O)c1sc2nc(-c3ccc(Br)cc3)cn2c1C | -17 (active) | 
16 | Cc1ccc(CNc2nnc(Cc3ccncc3)c3ccccc23)cc1 | -1.59 (inactive) | 
17 | COc1ccc(Nc2c(-c3ccc(C)o3)nc3ncccn23)cc1OC | -1.44 (inactive) | 
18 | O=C(NCc1cccnc1)c1cccc(NC2=NC3CS(=O)(=O)CC3S2)c1 (stereo not given) | -1.24 (inactive) | 
19 | COc1ccc(NC(=O)CSc2nc(-c3ccco3)cc(C(F)(F)F)n2)c(OC)c1 | -1.96 (inactive) | 
20 | Cc1nn2c(=O)/c(=C/c3ccc(Cl)c(Cl)c3)sc2nc1=O | 1.84 (inactive) | 

Row | SMILES | fold change | outcome
21 | CCn1c(SCc2nc(-c3ccc(Cl)cc3)no2)nnc1-c1ccco1 | -2.86 (active) | 
22 | Cc1ccc2ccc(C(Nc3ccccn3)c3ccncc3)c(O)c2n1 (stereo not given) | -1.62 (inactive) | 
23 | CCN1CCN(S(=O)(=O)c2ccc3[nH]c(=O)oc3c2)CC1 | 1.02 (inactive) | 
24 | O=C(c1ccc2c(=O)n3c(nc2c1)CCCCC3)N1CCCCCC1 | 1.21 (inactive) | 
25 | Cc1ccc(-c2csc3ncnc(NCCC(=O)O)c23)cc1 | 1.18 (inactive) | 
26 | CCc1ccc(C2C3=C(CC(C)(C)CC3=O)NC3=C2C(=O)c2ccccc23)cc1 (stereo not given) | -2.26 (active) | 
27 | COC(=O)CSCc1nc2ccccc2[nH]c1=O | -1.41 (inactive) | 
28 | O=C(CC(=O)Nc1ccc(F)cc1F)Nc1ccc2nc3n(c(=O)c2c1)CCCCC3 | -1.32 (inactive) | 
29 | Cc1nc(SCC(=O)N2CCCC2)c2c(=O)n(C)c(=O)n(C)c2n1 | 1.5 (inactive) | 
30 | CC(=O)N(C1=C(N(C)C)C(=O)c2ccccc2C1=O)c1cc(C)cc(C)c1 | -1.54 (inactive) | 
31 | Cc1nn(-c2nc3ccccc3[nH]2)c(=O)c2ccccc12 | -14.7 (active) | 
32 | O=C(CC1C(=O)N(c2cccc(Cl)c2)C(=O)N1Cc1cccs1)Nc1ccccc1 (stereo not given) | 1.26 (inactive) | 
33 | COc1ccccc1-c1cc(N)n(S(=O)(=O)c2ccc([N+](=O)[O-])cc2)n1 | -1.09 (inactive) | 
34 | O=C(NCCc1c[nH]c2ccccc12)c1cc2ccccn2n1 | 1.7 (inactive) | 
35 | CCOC(=O)C1CCN(c2c(NCCCN3CCCCCC3)c(=O)c2=O)CC1 | -1.3 (inactive) | 
36 | CCc1ccc(S(=O)(=O)n2c(C)nc3ccccc32)cc1 | -2.42 (active) | 
37 | Cc1cc(C(=O)NC2CCCCC2)on1 | 1.39 (inactive) | 
38 | CNC(=O)c1ccc(-c2nn(C)c(=O)c3ccccc23)cc1 | -1.06 (inactive) | 
39 | O=C1Nc2ccccc2/C1=C\c1cn(CC(=O)N2CCCC2)c2ccccc12 | 1.66 (inactive) | 
40 | CN1CCc2nc3sc(C(=O)Nc4ccc(F)cc4)c(N)c3cc2C1 | -1.42 (inactive) | 
